Only some compounds are listed: those with a hit (about 11% of all), similar ones and a draw of the others.
Pf growth 48h: inhibits P. falciparum growth in the first generation, 48 h; P. falciparum luciferase growth in erythrocytes, 48 h; Potency, µM (doses to about 28.7 µM), actives largely listed as inhibitors; 310,000 tested, 5.9% active; AID 504832
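In quantitative HTS format, infected erythrocytes bearing luciferase-reporter parasites were treated for a single generation at 37 C. Luminescence after adding detection reagent served as the growth measure.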
HCV inhibitor: blocks hepatitis C virus; Potency, µM (highest dose often 41.8 µM), usual class: inhibitors; 340,000 tested, 3.4% active; Huh7.5.1 HCVcc-Cre infection, luciferase reporter, 44 h
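1,000 cells/well; 4 h culture; + compound; + HCVcc-Cre (~0.5 moi); 44 h; luciferase substrate, RT 15 min; read 15 sec.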
Pf growth 96h: P. falciparum growth inhibition at 96 hour, primary screen for plastid delayed-death inhibitors; Potency, µM (series often up to 28.7 µM), hits mostly inhibitors; P. falciparum luciferase reporter growth, 96 h; 320,000 tested, 6.9% active
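Infected RBCs, 2% Hct / 0.05% parasitemia final; luciferase-reporter P. falciparum; cpd 96 h, 37 C, 5% CO2; luciferase detection reagent; luminescence.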
AMA1-RON2 inh: inhibitors of Plasmodium falciparum AMA1-RON2 interaction; AlphaScreen AMA1-biotinylated RON2 peptide binding; Potency, µM (series often up to 58.2 µM), usual class: inhibitors; 360,000 tested, 0.2% active; AID 720542; further: nearly all actives have a fitted effect of over 45% in size
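AMA1 (3D7) with his tag at 25 nM final met compounds first, then biotinylated RON2 peptide at 25 nM; detection used donor plus acceptor beads, 10 µg/mL apiece, read by AlphaScreen after 30 min at room temperature.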
AmpC inh no detg: AmpC beta-lactamase inhibition without detergent; Potency, µM (titrated, usually from 57.1 µM), hits mostly inhibitors; 330,000 tested, 0.52% active; AmpC nitrocefin hydrolysis, absorbance 480 nm, 0.0001% Triton; P00811; further: nearly all actives have a fitted effect of over 20% in size
Target sequence (P00811 whole entry, looked up): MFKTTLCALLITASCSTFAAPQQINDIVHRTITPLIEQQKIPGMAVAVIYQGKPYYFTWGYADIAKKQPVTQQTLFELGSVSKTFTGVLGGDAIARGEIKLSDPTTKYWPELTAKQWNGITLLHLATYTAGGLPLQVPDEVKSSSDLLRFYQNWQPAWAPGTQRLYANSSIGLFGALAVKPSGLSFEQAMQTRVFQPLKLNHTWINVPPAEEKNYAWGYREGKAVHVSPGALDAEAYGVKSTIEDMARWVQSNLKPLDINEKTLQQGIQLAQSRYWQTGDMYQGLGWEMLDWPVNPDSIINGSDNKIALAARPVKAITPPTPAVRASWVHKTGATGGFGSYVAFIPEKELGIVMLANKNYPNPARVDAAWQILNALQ
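20 mM phosphate pH 7.0 + 0.01% (detergent screen) or 0.0001% Triton X-100; 5.3 nM AmpC reagent; cpd preinc 15 min RT; nitrocefin (800 uM stock) to start; A480 q20 s × 4 min; Activity was normalised to no-enzyme and no-compound control wells.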
AmpC detergent: AmpC beta-lactamase inhibition with detergent present | AmpC hydrolysis of nitrocefin, absorbance 480 nm, 0.01% Triton | Potency, µM (titrated, usually from 114 µM), actives largely listed as inhibitors | 370,000 tested, 0.041% active; further: nearly all actives have a fitted effect of over 25% in size
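20 mM phosphate pH 7.0 + 0.01% (detergent screen) or 0.0001% Triton X-100; 5.3 nM AmpC reagent; cpd preinc 15 min RT; nitrocefin (800 uM stock) to start; A480 q20 s × 4 min; Activity was normalised to no-enzyme and no-compound control wells.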
Numbers stand for hits; . = inactive; ? = inconclusive; / = not tested or not shown. The call rests on the fitted dose curve; in most records, active means well fitted curve in the direction sought with a large enough effect; inconclusive means small, poorly fitted or top-dose-only effect, or another doubt; inactive means no such curve, though single readings can be large; an effect the other way counts as inactive or inconclusive.

SMILES | Pf growth 48h | HCV inhibitor | Pf growth 96h | AMA1-RON2 inh | AmpC inh no detg | AmpC detergent
CCOC(=O)N1CCN(CCC(=O)Nc2ccccc2OC)CC1 | . | . | 13.1µM | . | . | .
Cc1nn(-c2ccccc2)c2c1N(CC(=O)N1CCN(c3cccc(Cl)c3)CC1)C(=O)CS2 | / | / | / | / | / | .
Cn1c(=O)c(=O)n(C)c2cc(N3CCCC3)c(NC(=O)c3ccccc3Cl)cc21 | / | / | / | / | / | .
CCNc1nc(ON=C(C)C)nc(N(C)C)n1 | 8.3µM | . | ? | . | . | .
CC(=O)Nc1nnc2n1CCS2 | / | / | / | / | / | .
C=C(C)Cn1c(SCC(=O)Nc2ccccc2C)nc2sc3c(c2c1=O)CCCC3 | / | / | / | / | / | .
O=C(CCCN1C(=O)/C(=C/c2ccccc2OC(F)F)SC1=S)Nc1cccnc1 | / | 11µM | / | . | . | /
CC1Cc2cc(-c3csc(NC(=O)Cc4cccs4)n3)ccc2N1S(C)(=O)=O (configuration not stated) | 13.1µM | 6.31µM | ? | . | . | .
Oc1cc2c(cc1O)C1c3ccc(O)c(O)c3OCC1(O)C2 (configuration not stated) | ? | . | 2.6µM | 2µM | . | .
COc1cc(NC(=O)c2ccc3c(c2)OCCO3)ccc1NC(=O)c1ccco1 | . | . | 2.33µM | . | . | .
Cc1coc2cc3oc(=O)c(CC(=O)NCCc4ccccc4)c(C)c3cc12 | / | / | / | / | / | .
CCOc1ccc(C2C(C#N)=C(N)Oc3cc(C)n(CCN(C)C)c(=O)c32)cc1OCC (configuration not stated) | . | . | 11.7µM | . | . | .
Cc1ccc2c(CNCCc3ccccc3)c(C(=O)O)n(Cc3ccccc3C)c2c1 | / | / | / | / | / | .
Cc1c(Cl)cccc1-n1ncc(C(=O)Nc2ccc(Br)cc2F)c1C1CCNCC1 | / | / | / | / | / | .
CCCN1CCC(=O)N([C@H](CSc2ccc(C)cc2)Cc2ccccc2)CC1 | 9.28µM | . | 5.86µM | . | . | .
O=C(C1CCN(S(=O)(=O)c2ccc(F)cc2)CC1)N1CCOCC1 | . | . | 7.38µM | . | . | .
CCN(CC)c1ccc(NC(=O)c2cc3c(=O)n4cccc(C)c4nc3n2C)c(C)c1 | / | / | / | / | / | .
COc1cccc(-c2nc(-c3ccc4c(c3)NC(=O)CO4)cs2)c1 | . | 14µM | . | . | . | .
COc1ccccc1CNC(=O)c1cccc(S(=O)(=O)N2CCN(C)CC2)c1 | . | . | . | . | . | .
CC1CCC2(CC1)NC(=O)N(CC(=O)NC(=O)NC1CCCC1)C2=O (configuration not stated) | . | . | 13µM | . | . | .
CCOC(=O)c1ccc2[nH]c(C)c(C)c2c1 | / | . | / | . | / | /
Cc1ccc(-n2ncc3c(NCCC4=CCCCC4)ncnc32)cc1C | / | / | / | / | / | .
COc1ccccc1N(C)S(=O)(=O)c1ccc(C(=O)Nc2cc(F)ccc2C)cc1 | / | 6.31µM | / | . | . | /
Cc1ccc(CCNS(=O)(=O)c2ccc3c(c2)CCN3C(=O)CCC(=O)O)cc1 | / | / | / | / | / | .
O=C(NC1CCCC1)C(c1ccc(N2CCOCC2)cc1)N(Cc1ccccc1)C(=O)c1ccco1 (configuration not stated) | 15µM | . | / | . | . | ?
SMILES | Pf growth 48h | HCV inhibitor | Pf growth 96h | AMA1-RON2 inh | AmpC inh no detg | AmpC detergent
O=C(/C=C/c1cccc([N+](=O)[O-])c1)NCCSCc1ccc(Cl)cc1Cl | . | ? | . | ? | . | ?
COc1ccc(C(=O)Nc2ccc(N3CCCCCC3)cc2)cc1S(=O)(=O)N1CCOCC1 | 12µM | 8.9µM | ? | ? | . | .
CC(C)(C)OC(=O)N1CCC(c2c(C(=O)NC3CCN(Cc4ccccc4)CC3)cnn2-c2ccc(F)cc2F)CC1 | / | / | / | / | / | .
COc1ccccc1N1CCN(CC(=O)Nc2ccccc2C(=O)NC(C)c2ccccc2)CC1 (configuration not stated) | 12µM | ? | ? | . | . | .
CCOc1ccc(CC2S/C(=N/c3ccccn3)NC2=O)cc1 (configuration not stated) | 15µM | . | . | . | . | .
CCOC(=O)C1(Cc2ccccc2C(F)(F)F)CCN(Cc2ccc(COC)o2)CC1 | ? | 8.91µM | ? | . | . | .
O=C1C(Cl)=C(N2CCC(C(=O)O)CC2)C(=O)c2ccccc21 | 11.7µM | . | 11.7µM | . | . | .
CCOc1ccc(NC(=O)CSc2nc3ccsc3c(=O)n2C(C)CC)cc1 (configuration not stated) | / | / | / | / | / | .
CCN(CC(=O)Nc1cc(C)nn1-c1nc(C)cc(C)n1)Cc1ccccc1 | / | ? | 4.15µM | . | . | .
COc1ccc(Nc2nc(N(C)c3ccccc3)nc(N)c2[N+](=O)[O-])cc1 | . | ? | . | . | . | .
Cc1ccc(S(=O)(=O)N2CCC(C(=O)Nc3ccc(N4CCOCC4)cc3)CC2)cc1C | 4.15µM | . | ? | . | . | ?
CCN(CC)c1ccc(NC(=O)CCS(=O)(=O)c2cc3c(cc2Cl)NC(=O)CO3)c(C)c1 | / | / | / | / | / | .
CCOc1ccc(CNC(=O)c2cnc3sc(N(CC)CC)nn3c2=O)cc1OC | / | / | / | / | / | .
CCc1cccc(NC(=O)c2oc3ccc4c(c3c2C)C(=O)CC(C)(C)O4)c1 | / | / | / | / | / | .
O=C(CSc1n[nH]c(-c2ccccc2Cl)n1)NCCc1ccccc1 | / | / | / | / | / | .
Cc1ccc(NC(=O)CSc2ccc3c(c2)OCCO3)c(O)c1 | . | 10µM | . | . | . | .
COc1ccccc1-c1noc(-c2cc(OC)c(OC)c(OC)c2)n1 | . | ? | ? | . | . | .
Cc1cc(Br)cc(C)c1NC(=O)c1sc2ncn(Cc3cccc(F)c3)c(=O)c2c1C | / | / | / | / | / | .
O=C(Nc1cccc(-c2nc3ccccc3[nH]2)c1)c1ccco1 | ? | ? | 15µM | . | . | .
Cc1cc2c(=O)n(C)c(SCC(=O)Nc3ccccc3C)nc2s1 | ? | . | 9.28µM | . | . | .
COc1ccc2cc3cc(C(=O)Nc4ccc5c(c4)OCCO5)oc3nc2c1 | ? | 11.2µM | . | . | . | ?
COC(=O)c1cc2sc(C)cc2n1CC(=O)Nc1cccc(SC)c1 | / | / | / | / | / | .
CCOc1ccc(CCNCc2c(C(=O)O)c(C)n(Cc3ccccc3F)c2C)cc1 | / | / | / | / | / | .
CCc1nc2ccccc2c(C(=O)OCC(=O)N(CC(C)C)c2c(N)n(Cc3ccccc3)c(=O)[nH]c2=O)c1C | 12µM | ? | 9.3µM | . | . | .
